ERAP1 inh: inhibitors of human ERAP1 aminopeptidase; Q9NZ08; recombinant ERAP1, Leu-AMC fluorescence, 60 min; inhibition, % at 10.7 µM; 340,000 compounds, 0.15% hits; AID 652197;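 active means mean replicate inhibition of at least 30%, or all replicates individually reaching that 30% level; inactive means mean below 30% and not every replicate reaching it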;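 further: 0% = neutral control wells and 100% = L-leucinethiol positive control wells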
RAD52 inh: blocks human RAD52 DNA annealing | P43351 | recombinant RAD52 DNA annealing, FRET fluorescence | inhibition, % at 18.7 µM | 360,000 compounds, 0.46% hits;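 active means every replicate showing at least 50% inhibition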
FGF22 binding: FGF22 (human) thermal shift binding | Q9HCT0 | recombinant FGF22 thermal shift, SYPRO orange fluorescence; percent of sucrose octasulfate shift, DMSO zero | activity (Tm shift, normalised), % at 9.99 µM | 340,000 compounds, 1.5% hits;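 active means mean Tm shift, scaled 0 neutral to 100 positive control, at about 1.3% or above, every replicate too, limit read from the data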
DENV2 CPE: protects cells from dengue virus 2 cytopathic effect. CPE inhibition, % at 9.99 µM. 350,000 compounds, 1.7% hits. DENV2-infected cells, cytopathic effect rescue, plate reader. AID 651640; in the data active means CPE inhibition above about 20%, passing the limit was not always enough; tested in BHK-21 cells;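 further: 0% = median of neutral control wells and 100% = median of positive control wells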
AF4-AF9 inh: inhibitors of human MLL-AF4/AF9 interaction; P42568; AlphaScreen, biotin-AF4 peptide binding to FLAG-AF9; inhibition, % at 10 µM; 350,000 compounds, 0.47% hits; AID 651704;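 active means every replicate reaching a set inhibition limit, whatever the replicate mean, cut at about 25% in these data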;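 further: 0% = plate neutral control median and 100% = total signal loss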
Target sequence (P42568 whole entry, looked up): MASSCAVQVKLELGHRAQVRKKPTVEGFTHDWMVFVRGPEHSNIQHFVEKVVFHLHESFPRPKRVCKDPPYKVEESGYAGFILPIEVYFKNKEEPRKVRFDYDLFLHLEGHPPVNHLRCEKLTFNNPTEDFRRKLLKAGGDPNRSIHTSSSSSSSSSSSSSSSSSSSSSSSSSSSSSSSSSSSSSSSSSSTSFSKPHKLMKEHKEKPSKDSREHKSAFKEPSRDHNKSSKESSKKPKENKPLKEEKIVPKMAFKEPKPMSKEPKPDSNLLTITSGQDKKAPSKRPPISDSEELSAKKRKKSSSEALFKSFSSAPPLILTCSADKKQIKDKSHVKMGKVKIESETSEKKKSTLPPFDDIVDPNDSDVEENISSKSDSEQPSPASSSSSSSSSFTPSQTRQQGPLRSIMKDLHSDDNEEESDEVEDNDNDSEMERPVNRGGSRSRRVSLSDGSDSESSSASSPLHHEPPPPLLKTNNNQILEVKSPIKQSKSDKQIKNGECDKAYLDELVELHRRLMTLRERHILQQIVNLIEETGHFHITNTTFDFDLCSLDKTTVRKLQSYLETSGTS
Numbers without * were called inactive; ! = a repeat was not active. Most compounds without a hit are left out; they make up all but 4% or so of the library.

How did COc1ccccc1C(O)(C(=O)NNc1ccccc1C)c1ccccc1OC do in these assays?
ERAP1 inh: 0; RAD52 inh: 7; FGF22 binding: 43*; DENV2 CPE: 2; AF4-AF9 inh: -2

What do the screens show for `CN1C(C(=O)NCc2ccc(OC(F)(F)F)cc2)CC2Cn3c(nc4cc(Cl)c(Cl)cc43)C21` (centres undefined)?
ERAP1 inh: 0; RAD52 inh: -72; FGF22 binding: 0; DENV2 CPE: -9; AF4-AF9 inh: 2

Results for Cc1ccc(NC(=O)CN(C)C(=O)c2ccccc2OCc2c(C)noc2C)cc1 ?
ERAP1 inh: 3; RAD52 inh: -7; FGF22 binding: 0; DENV2 CPE: -11; AF4-AF9 inh: -1

Results for O=C(NCCN1CCOCC1)C(=O)NCC1OCCN1S(=O)(=O)c1ccc(Cl)cc1 (centres undefined) ?
ERAP1 inh: -2; RAD52 inh: 1; FGF22 binding: 0; DENV2 CPE: 79*; AF4-AF9 inh: 0

Results for CN(C)C(=O)[C@@H]1[C@@H](CO)[C@@H]2Cn3c(ccc(-c4cccnc4)c3=O)[C@@H]2N1Cc1ccccc1F ?
ERAP1 inh: 2; RAD52 inh: -4; FGF22 binding: 0; DENV2 CPE: 10; AF4-AF9 inh: -10

What do the screens show for `O=C(COC(=O)c1ccc(NC(=O)C2CC=CCC2C(=O)O)cc1)c1ccccc1` (centres undefined)?
ERAP1 inh: -15; RAD52 inh: -6; FGF22 binding: 0; DENV2 CPE: 68*; AF4-AF9 inh: 2

How did COc1ccc2c3c(n(C)c2c1)[C@@H](CO)N(C(=O)c1ccccn1)CC31CN(C(=O)Cc2ccccc2)C1 do in these assays?
ERAP1 inh: 1; RAD52 inh: -7; FGF22 binding: 0; DENV2 CPE: 5; AF4-AF9 inh: -3

How did CCNC(=S)Nc1ccc(C)c(S(=O)(=O)Nc2ccccc2OC)c1 do in these assays?
ERAP1 inh: 10; RAD52 inh: -26; FGF22 binding: 0; DENV2 CPE: 3; AF4-AF9 inh: 2

What do the screens show for `CO[C@H]1CN(C)C(=O)c2ccc(NC(=O)c3ccccc3F)cc2OC[C@H](C)N(CC2CC2)C[C@@H]1C`?
ERAP1 inh: -7; RAD52 inh: 19; FGF22 binding: 0; DENV2 CPE: -10; AF4-AF9 inh: -7

How did COc1ccc2c3c([nH]c2c1)[C@@H](CO)N(C(=O)c1ccncc1)CC31CCN(C(=O)Nc2cccc(F)c2)CC1 do in these assays?
ERAP1 inh: -3; RAD52 inh: -19; FGF22 binding: 0; DENV2 CPE: 7; AF4-AF9 inh: -1

What do the screens show for `C/C=C/c1ccc(C2[C@@H]3CN(C(=O)Nc4ccc(F)cc4)C[C@H]2N3)cc1` (some centres undefined)?
ERAP1 inh: 1; RAD52 inh: 28; DENV2 CPE: 13; AF4-AF9 inh: 1

Results for CC(C)C#Cc1cnc2c(c1)C(=O)N([C@H](C)CO)C[C@H](C)[C@H](CN(C)C(=O)Nc1ccccc1F)O2 ?
ERAP1 inh: 2; RAD52 inh: 7; FGF22 binding: 0; DENV2 CPE: inconclusive; AF4-AF9 inh: -5

What do the screens show for `COc1ccc2c3c(n(C)c2c1)[C@@H](CO)N(Cc1ccccc1Cl)CC31CCN(C(C)=O)CC1`?
ERAP1 inh: -4; RAD52 inh: -163; FGF22 binding: 0; DENV2 CPE: -2; AF4-AF9 inh: 3

Results for CCOC(=O)c1c(C)oc2cc(Cl)c(O)c(CN(C)C)c12 ?
RAD52 inh: 10; FGF22 binding: 0; DENV2 CPE: -3; AF4-AF9 inh: 4

What do the screens show for `CCC(=O)N1C[C@@H](C)[C@H](OC)CN(C)C(=O)c2cc(NC(=O)C3CC3)ccc2OC[C@@H]1C`?
ERAP1 inh: -1; RAD52 inh: 7; FGF22 binding: 0; DENV2 CPE: -3; AF4-AF9 inh: -1

Results for CN(C)CC(=O)N1CCCCN2[C@H](CO)[C@H](c3ccc(/C=C/c4ccccc4)cc3)[C@@H]2C1 ?
ERAP1 inh: 0; RAD52 inh: 55*; FGF22 binding: 0; DENV2 CPE: -24; AF4-AF9 inh: -2

What do the screens show for `Cc1ccc2cc(CN(CC3CCCO3)C(=S)NCc3ccco3)c(=O)[nH]c2c1` (centres undefined)?
ERAP1 inh: 0; RAD52 inh: -326; FGF22 binding: 0; DENV2 CPE: -6; AF4-AF9 inh: 7

Results for CCCC(=O)Nc1ccc2c(c1)C(=O)N(C)[C@H]1CC[C@H](CC(=O)NCCCN(C)C)O[C@@H]1CO2 ?
ERAP1 inh: 0; RAD52 inh: -9; FGF22 binding: 0; DENV2 CPE: 61*; AF4-AF9 inh: 0

What do the screens show for `COc1cccc(-c2ccc(C3[C@@H]4CN(S(=O)(=O)c5ccccc5C)C[C@H]3N4)cc2)c1` (some centres undefined)?
ERAP1 inh: 2; RAD52 inh: 73*!; DENV2 CPE: 1; AF4-AF9 inh: 0

How did CCCCC(CCCCl)C(=O)Nc1ccccc1 (centres undefined) do in these assays?
ERAP1 inh: 3; RAD52 inh: -1; FGF22 binding: 43*; AF4-AF9 inh: -3

How did O=C(N[C@H]1CC[C@@H](CCNS(=O)(=O)c2ccccc2)O[C@H]1CO)c1cccc(F)c1 do in these assays?
ERAP1 inh: -2; RAD52 inh: -8; FGF22 binding: 0; DENV2 CPE: -4; AF4-AF9 inh: -1

What do the screens show for `COc1cc(C(=O)NCC(c2ccco2)N2CCc3ccccc32)cc(OC)c1OC` (centres undefined)?
ERAP1 inh: -2; RAD52 inh: -3; DENV2 CPE: 92*; AF4-AF9 inh: 8

How did COc1ccc(/C=C/C(=O)Nc2ccccc2C(=O)O)cc1 do in these assays?
ERAP1 inh: -1; RAD52 inh: -8; DENV2 CPE: -4; AF4-AF9 inh: 0

Results for CCC(=O)Nc1ccc2c(c1)C(=O)N(C)C[C@H](OC)[C@H](C)CN(C(=O)c1ccccn1)[C@H](C)CO2 ?
ERAP1 inh: 3; RAD52 inh: -19; FGF22 binding: 0; DENV2 CPE: -1; AF4-AF9 inh: inconclusive

Results for CC(C)NC(=O)NCC[C@@H]1CC[C@@H](NS(=O)(=O)c2ccccc2)[C@H](CO)O1 ?
ERAP1 inh: -2; RAD52 inh: 2; DENV2 CPE: 8; AF4-AF9 inh: 3

Results for Cc1cc(C(=O)CCl)c(C)n1Cc1ccco1 ?
ERAP1 inh: 1; RAD52 inh: -20; FGF22 binding: 43*; DENV2 CPE: 1; AF4-AF9 inh: 4

How did CCOc1nc2ccccc2cc1C=O do in these assays?
ERAP1 inh: -3; RAD52 inh: 4; FGF22 binding: 43*; DENV2 CPE: -2; AF4-AF9 inh: -2

How did COC(=O)c1[nH]c2ccccc2c1NC(=O)/C=C/c1ccc2c(c1)OCO2 do in these assays?
ERAP1 inh: -1; RAD52 inh: -6; FGF22 binding: 0; DENV2 CPE: 38*; AF4-AF9 inh: -1

Screening results: PubChem BioAssay, Broad Institute
